Reference: PubChem BioAssay
Results filed as inconclusive are left out. Active and inactive are the calls of the source.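 Rule for the calls, unless noted: active = growth inhibition above 25% in both replicates, a cutoff set 3 SD above the mean; inconclusive = above 25% in only one replicate; inactive = the rest.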

Assays:
[1] = Her2 expression decrease, cell viability multiplex – SKBR3 breast tumor cells, AlphaScreen, ATP viability, primary screen (AID 461;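 active = Her2 level under about 52% in both replicate screens, with viability over 70% of control, limit read from the data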;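 for Her2 level: lower value means less Her2 protein in the cells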;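 for viability: percent of carrier control wells set as 100% viability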); details: SKBR3 Her2 protein level, 18-24 h, measured here: SKBR3 viability, ATP luminescence, at 10 µM
[2] = target: Receptor tyrosine-protein kinase erbB-2 (Homo sapiens) (UniProt P04626); experiment: as above; details: 18-24 h, at 10 µM, stronger effect = lower value
[3] = reduced viability of SK-BR-3 breast cancer cells – cell-based, 24 h, human, pilot screen (AID 572;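 active = viability at or below 10% of carrier control in both of two separate runs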;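 note: compound exposure lasted between 18 and 24 h rather than exactly 24 h; 100% = carrier-treated control wells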); details: SK-BR-3 viability, CellTiter-Glo luminescence, at 10 µM, stronger effect = lower value
[4] = HUVEC growth inhibition – cell-based, human, primary screen (AID 575;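 active = viability at or below 30% in both replicate assays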;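 note: 100% = median of untreated cell wells with 0.1% DMSO on each plate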); details: HUVEC proliferation, CellTiter-Glo luminescence, 72 h; at 10 µM; stronger effect = lower value
[5] = H69AR cell proliferation blockers – human, duplicate replicates, primary screen (AID 580;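 active = viability at or under a set limit in both replicates, limit being median viability minus 3 SD, cut at about 48% in these data, passing the limit was not always enough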;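 note: 100% = mean luminescence of untreated wells and 0% = no signal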); details: H69AR lung tumor cells viability, ATP luminescence, 72 h; at 10 µM; stronger effect = lower value
[6] = MRP1 drug-resistance reversers in H69AR cells – cell-based, doxorubicin co-treatment, pilot screen (AID 601;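 active = viability loss from added drug above about 55%, and viability with drug at most 40%, in both replicates, limit read from the data, passing the limit was not always enough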); details: CellTiter-Glo, 72 h, at 10 µM; for differential viability (reversal): stronger effect = higher value
[7] = yeast transport mutant growth inhibition pilot in 384-well plates, post-Golgi transport modulator project (AID 636; in the data active = inhibition above about 31%); details: absorbance 615 nm, about 18 h, stronger effect = higher value
[8] = growth suppression of yeast trafficking mutant, preliminary HTS, modulators of trafficking downstream of Golgi apparatus project, 1536-format plate, OD 615 nm (AID 637; in the data active = inhibition above about 30%); details: yeast transport mutant growth, absorbance 615 nm, 18 h; stronger effect = higher value
[9] = S. cerevisiae growth inhibition in permissive medium (OD615), pilot counter-assay for S. cerevisiae lifespan shortening project, permissive growth control (AID 705); details: OD615, 24 h, at 10 µM, stronger effect = higher value
[10] = S. cerevisiae growth inhibition in restrictive medium, OD615, pilot screen, restrictive growth control, yeast lifespan reduction project (AID 706;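 active = growth inhibition above a set limit, 3 SD over mean compound inhibition, in both replicates, cut at about 43% in these data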;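 note: modified DeaD lifespan yeast strain shifted to restrictive glucose medium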); details: OD615, 48 h, at 10 µM, stronger effect = higher value
[11] = doxorubicin toxicity protection in MRP-1 cells – H69AR cells, CellTiter-Glo, duplicate, MRP-1 activator project, pilot screen (AID 807;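 active = viability increase at or above a cutoff of the median across tested compounds plus 3 SD, cut at about 8.5% in these data, passing the limit was not always enough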;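 note: compound pretreatment 18-22 h then 72 h combined with doxorubicin; 0% = doxorubicin alone and 100% = vehicle without doxorubicin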); details: H69AR viability with doxorubicin, CellTiter-Glo luminescence; at 10 µM; stronger effect = higher value
[12] = viability of HCT116 without oncogenic beta-catenin – human colon tumor cells, pilot screen (AID 823;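 active = cell viability at or below a set limit in both duplicate runs, the limit being the all-compound median minus 4 SD, cut at about 23% in these data, passing the limit was not always enough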;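 note: 0% = wells killed by 20 µM Hyamine and 100% = untreated DMSO cell wells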); details: HCT116 beta-catenin knockout viability, CellTiter-Glo, 60 h; at 10 µM; stronger effect = lower value
[13] = viability of PTEN-null HCT116 cells – cell-based, HCT116 clonal line, CellTiter-Glo, pilot screen (AID 824;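 active = viability at or below 27.92% in each of two runs, the all-compound median minus 4 SD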;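 note: 0% = 20 µM Hyamine control and 100% = vehicle cell control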); details: HCT116 PTEN-deleted viability, 60 h, at 10 µM, stronger effect = lower value
[14] = RAM pathway blockade in budding yeast – dse1pr::URA3 reporter, 5-FOA selection, pilot screen (AID 869;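 active = inhibition over a set limit, the all-compound mean plus 3 SD, in both replicate runs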;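 note: 0% = DMSO wells with no growth and 100% = 10 µM 1-NA-PP1 with full growth; RAM network block rescues cells from 5-FOA so hits raise OD615 growth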); details: S. cerevisiae dse1pr::URA3 5-FOA growth, OD615, 2 d; at 10 µM; stronger effect = higher value; strain carries analog-sensitive mutant Cbk1 kinase
[15] = RAM signaling pathway blockade in yeast – S. cerevisiae, Pdr1DBD-CYC8 efflux-inhibited sensitized strain, primary screen (AID 1298;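 active = RAM network inhibition above 8.4% in each of two replicates, 3 SD over the compound average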;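 note: 0% = DMSO untreated cells without growth and 100% = 10 µM 1-NA-PP1 full growth; higher means more yeast growth rescued from 5-FOA killing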); details: S. cerevisiae cbk1-as DSE1-URA3 strain, 5-FOA growth OD615, 2 d; at 50 µM; stronger effect = higher value
[16] = H69AR cells + 2 uM doxorubicin, measured here: viability with 2 uM doxorubicin, stronger effect = lower value
[17] = H69AR cells, compound alone cytotoxicity

Sequence of Receptor tyrosine-protein kinase erbB-2 (Homo sapiens) (P04626 whole entry, looked up): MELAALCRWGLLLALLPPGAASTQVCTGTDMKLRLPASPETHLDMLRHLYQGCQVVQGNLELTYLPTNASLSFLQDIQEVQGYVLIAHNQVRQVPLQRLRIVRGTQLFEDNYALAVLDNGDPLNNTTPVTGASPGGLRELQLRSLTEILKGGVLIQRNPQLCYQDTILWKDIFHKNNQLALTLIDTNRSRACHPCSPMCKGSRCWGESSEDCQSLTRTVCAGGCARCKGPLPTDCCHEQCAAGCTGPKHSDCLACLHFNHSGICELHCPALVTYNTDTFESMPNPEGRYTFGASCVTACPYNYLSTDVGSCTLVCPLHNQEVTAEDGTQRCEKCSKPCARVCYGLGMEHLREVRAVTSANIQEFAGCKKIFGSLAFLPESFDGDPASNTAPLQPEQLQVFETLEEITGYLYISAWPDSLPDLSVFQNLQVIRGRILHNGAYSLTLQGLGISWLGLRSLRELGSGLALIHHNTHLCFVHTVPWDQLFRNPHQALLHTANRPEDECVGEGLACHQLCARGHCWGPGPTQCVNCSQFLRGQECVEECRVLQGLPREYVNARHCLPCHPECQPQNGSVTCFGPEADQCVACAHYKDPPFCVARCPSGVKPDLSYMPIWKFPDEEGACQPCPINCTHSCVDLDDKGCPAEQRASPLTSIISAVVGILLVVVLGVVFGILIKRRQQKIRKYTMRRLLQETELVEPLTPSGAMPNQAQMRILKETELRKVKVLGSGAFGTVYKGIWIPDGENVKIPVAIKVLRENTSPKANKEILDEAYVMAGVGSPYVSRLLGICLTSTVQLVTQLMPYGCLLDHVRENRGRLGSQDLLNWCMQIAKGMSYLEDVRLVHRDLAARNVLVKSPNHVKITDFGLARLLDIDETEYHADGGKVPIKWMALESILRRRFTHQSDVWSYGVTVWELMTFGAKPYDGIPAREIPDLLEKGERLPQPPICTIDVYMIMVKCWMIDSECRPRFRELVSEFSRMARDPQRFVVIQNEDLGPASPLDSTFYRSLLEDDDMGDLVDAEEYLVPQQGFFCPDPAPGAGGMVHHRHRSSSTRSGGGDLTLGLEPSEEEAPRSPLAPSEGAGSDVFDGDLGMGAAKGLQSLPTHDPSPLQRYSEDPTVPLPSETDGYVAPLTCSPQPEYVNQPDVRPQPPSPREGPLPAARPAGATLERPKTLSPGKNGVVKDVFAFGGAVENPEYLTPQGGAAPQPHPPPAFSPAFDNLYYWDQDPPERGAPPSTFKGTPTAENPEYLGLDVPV

Compound	viability [1] [%]	Her2 level [2]	viability [3]	viability [4]	viability [5]	differential viability (reversal) ([6]; H69AR cells + 2 uM doxorubicin)	viability [6, 16] [%]	viability [6, 17] [%]	inhibition [7]	inhibition [8]	growth inhibition [9]	growth inhibition [10]	viability increase [11]	viability [12]	viability [13]	inhibition [14]	RAM network inhibition [15]
Cc1nc2sc(C(c3cccs3)N3CCOCC3)c(O)n2n1 (stereo not given)	90	100% (inactive)	90% (inactive)	94.8% (inactive)	88.6% (inactive)	-4.79% (inactive)	93.4	88.6	-7.73% (inactive)	-0.83% (inactive)	-7.23% (inactive)	-11.9% (inactive)	-0.31% (inactive)	107% (inactive)	94.2% (inactive)	1.54% (inactive)	1.99% (inactive)
COCCN(CCOC)Cc1c(C)[nH]c2ccccc2c1=O	96.5	98% (inactive)	96.5% (inactive)	105% (inactive)	89.4% (inactive)	-4.47% (inactive)	93.8	89.4	1.28% (inactive)	-7.5% (inactive)	-0.675% (inactive)	-3.83% (inactive)	-2.47% (inactive)	92.1% (inactive)	91.3% (inactive)	1.22% (inactive)	3.31% (inactive)
Cc1cc(C)c(C#N)c(SCC(=O)Nc2ccc(S(=O)(=O)Nc3onc(C)c3C)cc2)n1	90.5	97% (inactive)	90.5% (inactive)	82.4% (inactive)	87.4% (inactive)	-9.41% (inactive)	96.8	87.4	-3.73% (inactive)	0.33% (inactive)	-1.4% (inactive)	7.54% (inactive)	-0.72% (inactive)	109% (inactive)	100% (inactive)	1.98% (inactive)	2.19% (inactive)
O=C1CCCCCC1C1(O)C(=O)Nc2ccccc21 (stereo not given)	100	96.5% (inactive)	100% (inactive)	87.9% (inactive)	95.7% (inactive)	1.21% (inactive)	94.4	95.7	-4.68% (inactive)	-1.67% (inactive)	-0.65% (inactive)	-10.4% (inactive)	-2.3% (inactive)	99.7% (inactive)	95% (inactive)	1.43% (inactive)	1.29% (inactive)
CCOc1cc(C2C3=C(CCCC3=O)N(C)C3=C2C(=O)CCC3)cc(Cl)c1O	106	74.5% (inactive)	106% (inactive)	105% (inactive)	104% (inactive)	12.8% (inactive)	91.5	104	-6.35% (inactive)	0.49% (inactive)	-11.5% (inactive)	-16.7% (inactive)	2.27% (inactive)	96.1% (inactive)	95.8% (inactive)	1.12% (inactive)	4.21% (inactive)
O=C(c1ccc(CNc2c(N3CCCC3)c(=O)c2=O)cc1)N1CCc2ccccc2C1	90.5	100% (inactive)	90.5% (inactive)	104% (inactive)	95.3% (inactive)	2.69% (inactive)	92.6	95.3	3.59% (inactive)	6.67% (inactive)	-4% (inactive)	-0.375% (inactive)	-0.78% (inactive)	92.6% (inactive)	91% (inactive)	0.36% (inactive)	0.72% (inactive)
COCCNC(=O)Cn1cc2c(n1)CCCCC2	93.5	101% (inactive)	93.5% (inactive)	112% (inactive)	95.7% (inactive)	7.38% (inactive)	88.3	95.7	-1.41% (inactive)	-1% (inactive)	-8.06% (inactive)	5.06% (inactive)	0.1% (inactive)	104% (inactive)	96.5% (inactive)	3.16% (inactive)	5.21% (inactive)
COc1ccc2c(c1)CCc1cc(C(=O)N3CCN(c4ccc(N5CCOCC5)nn4)CC3)sc1-2	93.5	79% (inactive)	93.5% (inactive)	98.4% (inactive)	63.7% (inactive)	-11.4% (inactive)	75.1	63.7	-3.08% (inactive)	0.33% (inactive)	3.63% (inactive)	3.83% (inactive)	-1.37% (inactive)	60.4% (inactive)	59% (inactive)	0.905% (inactive)	0.73% (inactive)
NC(=O)c1cccc2c1C(=O)N(C1CCCCC1)C2	109	99.5% (inactive)	109% (inactive)	76% (inactive)	88.9% (inactive)	-2.49% (inactive)	91.4	88.9	-0.77% (inactive)	-1.33% (inactive)	-7.48% (inactive)	-4.63% (inactive)	-0.58% (inactive)	101% (inactive)	95.3% (inactive)	0.59% (inactive)	3.36% (inactive)
CCCSc1nnc2nc3c(nn12)c1ccccc1n3C	86	85.5% (inactive)	86% (inactive)	98.9% (inactive)	89.3% (inactive)	2.42% (inactive)	86.9	89.3	-0.27% (inactive)	7.21% (inactive)	3.75% (inactive)	2.38% (inactive)	-4.48% (inactive)	105% (inactive)	97% (inactive)	1.27% (inactive)	0.96% (inactive)
CCOc1ccc(S(=O)(=O)n2c(C)nc3ccccc32)cc1	93	112% (inactive)	93% (inactive)	65.8% (inactive)	71.2% (inactive)	-45.5% (inactive)	117	71.2	0.51% (inactive)	5.67% (inactive)	-11.5% (inactive)	0.25% (inactive)	1.02% (inactive)	98.2% (inactive)	96.2% (inactive)	1.31% (inactive)	1.31% (inactive)
COCCCNC(=O)CSc1ccc(Cl)cc1	94.5	85% (inactive)	94.5% (inactive)	81.8% (inactive)	95.3% (inactive)	3.39% (inactive)	91.9	95.3	0% (inactive)	-2.67% (inactive)	1.36% (inactive)	-6.93% (inactive)	-1.7% (inactive)	106% (inactive)	97.8% (inactive)	2.25% (inactive)	2.53% (inactive)
COc1ccc(C(=O)NCc2nnc(SC)n2C2CCCCC2)cc1	104	91% (inactive)	104% (inactive)	81.2% (inactive)	92% (inactive)	9.5% (inactive)	82.5	92	-3.33% (inactive)	-3.44% (inactive)	-4.53% (inactive)	3.39% (inactive)	-1.51% (inactive)	99.8% (inactive)	96.4% (inactive)	1.08% (inactive)	2.76% (inactive)
O=C1CN(c2nc3ccccc3n3cnnc23)CC(=O)N1CCc1ccccc1	91.5	100% (inactive)	91.5% (inactive)	104% (inactive)	102% (inactive)	12% (inactive)	90.2	102	-0.38% (inactive)	-1.17% (inactive)	-6.92% (inactive)	-3.06% (inactive)	0.25% (inactive)	102% (inactive)	95.9% (inactive)	3.38% (inactive)	5.88% (inactive)
COc1ccc(NC(=O)CSc2nc3c(c(=O)n2-c2ccc(F)cc2)SCC3)cc1	100	102% (inactive)	100% (inactive)	81.3% (inactive)	95.5% (inactive)	3.3% (inactive)	92.2	95.5	-6.27% (inactive)	-1.15% (inactive)	-8.95% (inactive)	-14.3% (inactive)	0.22% (inactive)	94% (inactive)	90.7% (inactive)	-0.265% (inactive)	3.09% (inactive)
COc1ccccc1S(=O)(=O)Cc1ccc(C(=O)N2CCOCC2)o1	113	98.5% (inactive)	113% (inactive)	105% (inactive)	87.6% (inactive)	-5.08% (inactive)	92.7	87.6	-2.13% (inactive)	3.5% (inactive)	1.17% (inactive)	-2.13% (inactive)	-2.08% (inactive)	106% (inactive)	97.9% (inactive)	1.65% (inactive)	0.78% (inactive)
CCn1c(C(=O)N2CCC(C(=O)N3CCN(c4ccccn4)CC3)CC2)cc2sccc21	95	108% (inactive)	95% (inactive)	93.4% (inactive)	87.1% (inactive)	32.9% (inactive)	54.2	87.1	-2.8% (inactive)	-3.5% (inactive)	-11.8% (inactive)	-12.2% (inactive)	-3.83% (inactive)	78.3% (inactive)	78.2% (inactive)	0.93% (inactive)	1.16% (inactive)
Cc1ccnc(NC(=O)C2CCC(CNc3c(N4CCCC4)c(=O)c3=O)CC2)c1 (stereo not given)	93	93.5% (inactive)	93% (inactive)	92.2% (inactive)	90.2% (inactive)	1.23% (inactive)	89	90.2	-0.64% (inactive)	-3.83% (inactive)	-3.06% (inactive)	4.16% (inactive)	-1.61% (inactive)	72.4% (inactive)	71.6% (inactive)	0.595% (inactive)	-0.21% (inactive)
CCN1C(=O)c2ccccc2S(=O)c2ccc(C(=O)NC3CC3)cc21 (stereo not given)	100	93.5% (inactive)	100% (inactive)	105% (inactive)	105% (inactive)	16% (inactive)	88.7	105	-2.8% (inactive)	3.77% (inactive)	4.88% (inactive)	1.4% (inactive)	-2.52% (inactive)	97.6% (inactive)	95.3% (inactive)	0.16% (inactive)	1.98% (inactive)
CCOC(=O)c1c(C)n(OCc2ccccc2)c2ccc3c(no[n+]3[O-])c12	60	78.5% (inactive)	60% (inactive)	64.8% (inactive)	52.9% (inactive)	-14.2% (inactive)	67.1	52.9	-3.24% (inactive)	-2.95% (inactive)	-12.4% (inactive)	-11.1% (inactive)	-3.24% (inactive)	62.8% (inactive)	62.9% (inactive)	1.99% (inactive)	5.8% (inactive)
